# Sampled rows, rich in hits. Any-hit rate of the full collection: about 11%.
# Pf growth 48h: Primary qHTS for delayed death inhibitors of the malarial parasite plastid, 48 hour incubation; AID 504832, 2011; Potency, µM (series often up to 28.7 µM), without a hit: top-dose activity change, negative = inhibition, most hits filed as inhibitors; P. falciparum luciferase growth in erythrocytes, 48 h; 5.9% of 310,000 active; also: % is scaled to controls: 0 for no effect and ±100 for the full control effect
#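 Luciferase-expressing parasites in RBCs, 2% Hct / 0.1% parasitemia final; RPMI 1640 + 0.5% Albumax; 37 C, 5% CO2, one generation; luminescence read-out, lower signal = inhibition.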
# Pf growth 96h: Primary qHTS for delayed death inhibitors of the malarial parasite plastid, 96 hour incubation; Potency, µM (titrated, usually from 28.7 µM), inactives show at the top dose activity change, negative = inhibition, hits mostly inhibitors; AID 504834, 2011; 6.9% of 320,000 active; P. falciparum luciferase reporter growth, 96 h; also: % is scaled to controls: 0 for no effect and ±100 for the full control effect
#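 Plates of compound plus infected erythrocytes (2% hematocrit, 0.05% parasitemia final) incubate 96 hours, 37 C, 5% CO2. Detection reagent added; reduced luminescence from the parasites' luciferase reporter flags inhibition.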
# NS1 function inh: qHTS Assay for Inhibitors of Influenza NS1 Protein Function; 0.4% of 270,000 active; Potency, µM (titrated, usually from 46.1 µM), without a hit: top-dose activity, positive = more growth; calls by dose curve; also: actives are rising curves; nearly all actives have a fitted effect of over 50% in size
#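 A cell-based growth assay was used: compounds that relieve NS1-induced slow growth of budding yeast raise OD600. Assay medium was yeast nitrogen base with ammonium sulphate and -URA supplement, pH 6.0, with 2% galactose.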
# VACV mCherry inh: qHTS for Stage-Specific Inhibitors of Vaccinia Orthopoxvirus: mCherry Reporter Primary qHTS. 0.63% of 310,000 active. Potency, µM (titrated, usually from 36.5 µM), without a hit: at the top dose activity change, negative = inhibition, hits mostly inhibitors. AID 720579, 2013. Vaccinia virus mCherry reporter infection, fluorescence; calls by dose curve; tested in A549 cells; also: % is scaled to controls: 0 for no effect and ±100 for the full control effect; nearly all actives have a fitted effect of over 35% in size
# Vaccinia Venus: qHTS for Stage-Specific Inhibitors of Vaccinia Orthopoxvirus: Venus Reporter Primary qHTS; Vaccinia virus Venus reporter expression, fluorescence; AID 720580, 2013; 0.46% of 330,000 active; Potency, µM (series often up to 36.5 µM), without a hit: at the top dose activity change, negative = inhibition, usual class: inhibitors; calls by dose curve; tested in A549 cells; also: % is scaled to controls: 0 for no effect and ±100 for the full control effect; nearly all actives have a fitted effect of over 30% in size
# HCV inh: qHTS Assay for Inhibitors of Hepatitis C Virus (HCV). 3.4% of 340,000 active. Huh7.5.1 HCVcc-Cre infection, luciferase reporter, 44 h. AID 651820, 2012. Potency, µM (series often up to 41.8 µM), for inactives: at the highest dose activity change, negative = inhibition, hits mostly inhibitors; also: % is scaled to controls: 0 for no effect and ±100 for the full control effect
#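 After 44 h co-culture of compound, cells and HCVcc-Cre (~0.5 moi), substrate is added for 15 min at room temperature and luciferase measured over 15 sec. Cells were seeded at 1,000/well and pre-cultured 4 h.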
# The depositor's hits bear a star; i = inactive; u = inconclusive; x = no result shown; [ ] = dose if it differs, or a comment. Unless noted, calls follow the shape of the dose curve; as a rule, active = well fitted inhibition curve with a large enough effect; inconclusive = small, poorly fitted or top-dose-only effect, or another doubt; inactive = no such curve, though single readings can be large or run the other way. Potency is read from the fitted curve at half-maximal effect.
SMILES,Pf growth 48h,Pf growth 96h,NS1 function inh,VACV mCherry inh,Vaccinia Venus,HCV inh
CC(C)(C)NC(=O)CN1C(=O)NC(c2ccccc2)(c2ccccc2)C1=O,u,3%,u,-9%,3%,-8%
CCOc1ccc(CCNC(=O)c2cc(S(=O)(=O)N3CCOCC3)ccc2C)cc1OCC,u,u,x,i,-7%,-9%
Cc1sc2nc(CN3CCCC3)nc(N3CCN(S(=O)(=O)c4ccccc4)CC3)c2c1C,10µM*,4.7µM*,x,x,x,-3%
Nc1ccc(Cl)c[n+]1Cc1cccc2cccnc12,10µM*,u,-2%,x,x,-5%
O=c1c(C=NCCN2CCNCC2)c(O)n(C2CCCCC2)c(=O)n1C1CCCCC1,13µM*,u,10%,-19%,-30%,u
COc1cccc(C(=O)Nc2ccccc2N2CCCC2)c1,-20%,136%,u,x,x,u
COc1ccc(S(=O)(=O)N2c3ccc(Cl)cc3[C@](O)(c3ccccc3Cl)[C@@H]2C(=O)N2CCC[C@H]2C(N)=O)cc1OC,u,9.5µM*,x,x,x,x
COc1cc(/C=C2\C(=N)N3N=C(S(C)(=O)=O)SC3=NC2=O)ccc1OS(=O)(=O)c1ccccc1,4%,u,13%,x,x,x
CCNC(=S)NN=C1c2ccccc2-c2ccccc21,-19%,4.7µM*,x,-23%,-19%,16µM*
CCc1cc(=O)oc2cc(C)cc(OCC(=O)NCc3cccnc3)c12,-1%,u,-8%,x,x,-3%
CN1CCN(C(=O)c2cccc(-c3cc(O)c4ncccc4c3)c2)CC1,10µM*,10µM*,x,x,x,x
CCOc1ccc(N2C(=O)Cc3ccccc3C2=O)cc1,-5%,1%,u,-5%,-7%,8%
C/C(=N\NC1=NCCN1)c1ccc(N)c([N+](=O)[O-])c1,2.1µM*,u,1%,-10%,-2%,u
CN1CCN(c2ccc(-c3ccc4ccccc4n3)cc2)CC1,-46%,i[5.75 µM],2%,0%,-2%,16µM*
COc1ccccc1-c1c(C)nn2c(N3CCOCC3)cc(C)nc12,-16%,20%,-6%,x,x,u
COc1ccc(-c2ocnc2C(=O)N2CCN(C(c3ccccc3)c3ccccc3)CC2)cc1,8.3µM*,-3%,x,-28%,-3%,u
NS(=O)(=O)c1ccc(CNC(=O)c2ccc(Cl)c([N+](=O)[O-])c2)cc1,-9%,-2%,1%,x,x,7%
CCOC(=O)CN1C(=O)C(=O)N(Cc2c(C)cc(C)cc2C)C1=O,1%,37%,-1%,x,x,11%
Cc1cc(N2CCCCC2)n2nc(C)c(-c3ccccc3)c2n1,u,u,-2%,x,-28%,1.6µM*
COc1ccc(C)cc1N(C(=O)c1snc(C(N)=O)c1N)C(C(=O)NC1CCCC1)c1ccc(F)cc1 (configuration not stated),9.3µM*,21%,u,i,-2%,u
c1ccc(-c2csc(-c3cccnc3)n2)cc1,-9%,24%,-40%,0%,4%,-30%
COCCCNCCCOc1ccc(C(C)(C)c2ccccc2)cc1,u,29%,-10%,0%,-14%,u
O=C(c1ccc(OC2CCN(Cc3ccccn3)CC2)cc1)N1CCC[C@H]1CO,-1%,3.7µM*,3%,-10%,-11%,-8%
CCC(C)N(CCNC(=O)c1ccc2c(c1)NC(=O)c1ccccc1S2)C1CCCCC1 (configuration not stated),1.9µM*,u,4%,-14%,-17%,22µM*
COc1cc2c(C(=O)NCc3ccc4c(c3)OCO4)cn(CC(C)C)c(=O)c2cc1OC,-14%,-10%,7%,-11%,-2%,u
SMILES,Pf growth 48h,Pf growth 96h,NS1 function inh,VACV mCherry inh,Vaccinia Venus,HCV inh
COCCNC(=O)CSc1nc2cc3c(cc2c(=O)n1CCCCCC(=O)NCc1ccc(OC)cc1)OCO3,x,x,x,-14%,-9%,x
CCN(CC)/C(=N/O)NC(=O)NS(=O)(=O)c1ccc(C)cc1,0%,x,5%,x,-2%,8%
COc1ccc(CCNc2cc(C)nc3c(-c4ccccc4)cnn23)cc1OC,-24%,-5%,23%,-11%,-20%,u
O=C(NC(=S)Nc1cccc2ncccc12)c1ccco1,-34%[1.15 µM],u,0%,x,x,6%
COc1ccc2nc(C)cc(SCC(=O)N/N=C/c3ccco3)c2c1,2%,94%,-7%,-22%,-21%,-27%
COc1cc2nc(Nc3ccc(F)cc3)nc(N)c2cc1OC,0.52µM*,27%,-3%,u,u,u
CCOc1ccc(CNC(=O)c2nnc(CS(=O)(=O)c3ccccc3)o2)cc1OC,4.7µM*,u,-3%,i,-11%,u
Cc1c(NC(=O)/C=C/c2cn(-c3ccccc3)nc2-c2ccc(F)cc2)c(=O)n(-c2ccccc2)n1C,4%,9.3µM*,4%,u,-16%,11µM*
CCN(CC)c1ccc2c(C)c(Cl)c(=O)oc2c1,2%,u,5%,-2%,-25%,-14%
CC(C)(C)c1ccc(Cn2nnc3c(=O)[nH]c(C4CCCN(C(=O)c5cccs5)C4)nc32)cc1 (configuration not stated),u,4.1µM*,-3%,u,-26%,-8%
Cc1ccccc1NS(=O)(=O)c1cc2c3c(c1)CC(=O)N3CCC2,13µM*,9%,13%,x,x,-12%
CCc1nnc(NC(=O)CCC(=O)N2CCCC(O)C2)s1 (configuration not stated),u,14%,6%,-7%,-2%,11%
Nc1ccc2ncccc2c1,u,u,-4%,x,x,6%
COCCCn1c(-c2ccccc2Cl)n[nH]c1=S,-4%,1.9µM*,14%,x,-15%,0%
c1ccc(C2[C@H]3CN(Cc4cccnc4)[C@H](c4ccccc4)C34CC2(c2cccnc2)C4)cc1 (some centres not stated),2.3µM*,2.9µM*,-42%,-18%,u,48%[8.37 µM]
CN1CCN(S(=O)(=O)c2ccc(N(C)Cc3cccc(F)c3)nc2)CC1,9%,17%,x,x,x,6%
